About 7,900 targets were measured; listed, in parts, are those with a hit and a random draw of the rest. About 0.6% of all pairs of compound and target were hits.
Experiments:
Experiment in all cases: log2 fold change, soluble protein after heating vs DMSO (PISA); higher = thermal stabilisation; K562 cells, 10 uM, 30 min; active = over 0.2 and 3.5 SD of the protein, either way, in both replicates (recomputed)
[1] = compound: Cc1cccc(CC(=O)N2CCc3c2ccc(-c2cn(C)c4ncnc(N)c24)c3F)n1
Method in brief: (§1)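 K562 cells at 2×10^6 cells/mL were exposed to 10 μM compound for 30 min, then aliquots were heated for 3 min across 48°C-58°C, pooled, and extracted in PBS containing 0.5% NP-40 at 4°C. The supernatant after 21,000xg for 90 min was taken as soluble protein and measured by TMTpro 16plex LC-MS/MS with channel sums equalised. Thermal stability is reported relative to control samples, with values from duplicates. Fold changes are given on a log2 scale.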

dasatinib = compound: Cc1nc(Nc2ncc(C(=O)Nc3c(C)cccc3Cl)s2)cc(N2CCN(CCO)CC2)n1 [dasatinib]
Method in brief: as §1

[2] = compound: Cn1cc(-c2ccc3c(c2)CCN3C(=O)Cc2cccc(C(F)(F)F)c2)c2c(N)ncnc21
Method in brief: as §1

[3] = compound: Cn1cc(-c2ccc3nnc(C(F)(F)c4ccc5ncccc5c4)n3n2)cn1
Method in brief: as §1

tipifarnib = compound: Cn1cncc1[C@@](N)(c1ccc(Cl)cc1)c1ccc2c(c1)c(-c1cccc(Cl)c1)cc(=O)n2C [tipifarnib]
Method in brief: as §1

mubritinib = compound: FC(F)(F)c1ccc(/C=C/c2nc(COc3ccc(CCCCn4ccnn4)cc3)co2)cc1 [mubritinib]
Method in brief: as §1

nilotinib = compound: Cc1cn(-c2cc(NC(=O)c3ccc(C)c(Nc4nccc(-c5cccnc5)n4)c3)cc(C(F)(F)F)c2)cn1 [nilotinib]
Method in brief: as §1

[4] = compound: Cc1nc(Nc2n[nH]c3c2CN(C(=O)N[C@H](CN(C)C)c2ccccc2)C3(C)C)c2sccc2n1
Method in brief: as §1

[5] = compound: Cc1ncc(-c2ccnc(Nc3ccc(S(C)(=O)=O)cc3)n2)n1C(C)C
Method in brief: as §1

bafetinib = compound: Cc1ccc(NC(=O)c2ccc(CN3CC[C@H](N(C)C)C3)c(C(F)(F)F)c2)cc1Nc1nccc(-c2cncnc2)n1 [bafetinib]
Method in brief: as §1

Measured: log2 fold change

GAB2 (UniProt Q9UQC2)
UniProt Q9UQC2, sequence (Q9UQC2 whole entry, looked up): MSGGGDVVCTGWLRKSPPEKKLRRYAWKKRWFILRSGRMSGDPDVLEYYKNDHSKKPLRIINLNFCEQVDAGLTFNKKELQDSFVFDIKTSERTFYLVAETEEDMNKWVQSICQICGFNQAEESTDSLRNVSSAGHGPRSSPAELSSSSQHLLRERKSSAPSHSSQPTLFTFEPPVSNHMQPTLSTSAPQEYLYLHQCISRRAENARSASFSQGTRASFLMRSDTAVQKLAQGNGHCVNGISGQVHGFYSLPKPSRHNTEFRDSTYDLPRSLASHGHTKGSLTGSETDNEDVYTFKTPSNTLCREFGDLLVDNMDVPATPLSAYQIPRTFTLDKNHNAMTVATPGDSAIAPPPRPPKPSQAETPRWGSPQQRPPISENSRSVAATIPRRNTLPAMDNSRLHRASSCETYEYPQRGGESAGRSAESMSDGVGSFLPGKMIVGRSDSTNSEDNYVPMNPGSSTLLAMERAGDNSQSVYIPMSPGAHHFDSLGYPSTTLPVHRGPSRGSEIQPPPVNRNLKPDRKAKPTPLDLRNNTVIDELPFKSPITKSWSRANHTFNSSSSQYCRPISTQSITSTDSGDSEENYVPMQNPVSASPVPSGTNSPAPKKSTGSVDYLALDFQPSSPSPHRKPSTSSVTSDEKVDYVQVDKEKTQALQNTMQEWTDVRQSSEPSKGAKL
inactive: [1] 0 | dasatinib -0.599 | [2] 0.002 | [3] 0 | tipifarnib 0.175 | mubritinib 0.075

FMR1 (UniProt Q06787)
inactive: [1] -0.146 | [2] -0.224 | [3] -0.028 | tipifarnib -0.129 | mubritinib -0.175

GAK (UniProt O14976)
UniProt O14976, sequence (O14976 whole entry, looked up): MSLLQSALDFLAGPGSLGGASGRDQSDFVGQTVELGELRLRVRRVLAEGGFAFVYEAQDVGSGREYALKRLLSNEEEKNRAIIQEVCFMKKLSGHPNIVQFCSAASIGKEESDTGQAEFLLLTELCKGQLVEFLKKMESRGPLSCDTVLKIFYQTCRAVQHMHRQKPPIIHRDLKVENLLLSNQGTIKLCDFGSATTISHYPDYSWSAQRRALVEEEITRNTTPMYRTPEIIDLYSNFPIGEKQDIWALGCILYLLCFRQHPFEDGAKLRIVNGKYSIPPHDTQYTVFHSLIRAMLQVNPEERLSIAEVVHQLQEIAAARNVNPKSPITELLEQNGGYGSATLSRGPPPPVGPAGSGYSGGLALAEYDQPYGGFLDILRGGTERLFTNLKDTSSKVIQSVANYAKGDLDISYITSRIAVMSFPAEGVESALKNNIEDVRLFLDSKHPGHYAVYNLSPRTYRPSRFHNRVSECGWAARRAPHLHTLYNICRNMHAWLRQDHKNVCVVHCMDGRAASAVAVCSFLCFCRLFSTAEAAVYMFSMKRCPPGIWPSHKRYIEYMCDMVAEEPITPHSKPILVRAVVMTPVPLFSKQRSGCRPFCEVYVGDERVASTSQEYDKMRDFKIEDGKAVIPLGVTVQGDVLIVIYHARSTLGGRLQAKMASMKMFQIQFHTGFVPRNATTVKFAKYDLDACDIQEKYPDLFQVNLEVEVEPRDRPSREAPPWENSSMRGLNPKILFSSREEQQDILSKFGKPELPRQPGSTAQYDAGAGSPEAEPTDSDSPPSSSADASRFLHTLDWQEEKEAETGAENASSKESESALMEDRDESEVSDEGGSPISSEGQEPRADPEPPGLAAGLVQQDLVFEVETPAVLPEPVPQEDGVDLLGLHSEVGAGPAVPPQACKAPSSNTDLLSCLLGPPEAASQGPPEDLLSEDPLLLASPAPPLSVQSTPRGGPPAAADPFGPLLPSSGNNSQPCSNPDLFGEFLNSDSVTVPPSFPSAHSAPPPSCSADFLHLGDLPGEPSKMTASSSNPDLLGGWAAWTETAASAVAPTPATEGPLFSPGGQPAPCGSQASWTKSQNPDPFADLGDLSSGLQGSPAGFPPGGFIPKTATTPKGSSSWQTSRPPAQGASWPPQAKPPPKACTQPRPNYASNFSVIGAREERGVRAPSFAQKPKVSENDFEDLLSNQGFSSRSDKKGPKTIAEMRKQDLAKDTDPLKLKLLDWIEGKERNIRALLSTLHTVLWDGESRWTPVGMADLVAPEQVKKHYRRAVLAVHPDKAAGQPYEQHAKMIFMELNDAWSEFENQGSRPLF
inactive: [1] -0.072 | nilotinib 0.257 | [4] 0.792 | dasatinib 1.31 | [5] 0.232 | [2] -0.07 | [3] -0.031 | tipifarnib -0.238 | mubritinib 0.005

GOLGA6B (UniProt A6NDN3)
inactive: bafetinib -0.087 | [1] -0.042 | nilotinib -0.183 | [4] 0.02 | [5] 0.02 | mubritinib 0.146

HSPA8 (UniProt E9PN89)
inactive: bafetinib -0.04 | [1] -0.338 | nilotinib -0.12 | [4] 0.041 | [5] -0.123 | [2] -0.063 | tipifarnib 0.122 | mubritinib 0.004

GSE1 (UniProt Q14687)
inactive: bafetinib 0.305 | nilotinib 0.034 | [4] 0.004 | dasatinib -0.453 | [5] -0.096 | [2] -0.009 | [3] 0.012

GOLGA8R (UniProt I6L899)
UniProt I6L899, sequence (I6L899 whole entry, looked up): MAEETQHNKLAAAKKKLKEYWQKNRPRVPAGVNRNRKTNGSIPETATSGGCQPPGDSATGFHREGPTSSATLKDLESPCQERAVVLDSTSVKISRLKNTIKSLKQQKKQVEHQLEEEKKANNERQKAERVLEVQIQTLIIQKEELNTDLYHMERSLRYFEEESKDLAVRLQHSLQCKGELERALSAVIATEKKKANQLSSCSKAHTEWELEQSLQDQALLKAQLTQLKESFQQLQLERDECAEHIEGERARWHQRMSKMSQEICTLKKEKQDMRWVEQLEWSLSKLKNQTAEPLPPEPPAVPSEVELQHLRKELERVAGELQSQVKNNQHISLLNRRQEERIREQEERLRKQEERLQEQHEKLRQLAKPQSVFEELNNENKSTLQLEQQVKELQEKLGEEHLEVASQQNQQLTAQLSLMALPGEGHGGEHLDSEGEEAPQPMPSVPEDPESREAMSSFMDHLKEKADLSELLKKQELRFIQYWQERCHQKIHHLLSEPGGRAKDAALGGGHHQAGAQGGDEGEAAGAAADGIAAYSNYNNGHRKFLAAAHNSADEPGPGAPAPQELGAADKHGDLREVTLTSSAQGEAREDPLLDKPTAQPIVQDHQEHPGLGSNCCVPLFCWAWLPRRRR
inactive: bafetinib -0.095 | [1] -0.021 | dasatinib -0.074 | [2] 0.189 | [3] 0.126 | tipifarnib 0.287

GREB1 (UniProt Q4ZG55)
inactive: [2] 0.046

FEN1 (UniProt P39748)
UniProt P39748, sequence (P39748 whole entry, looked up): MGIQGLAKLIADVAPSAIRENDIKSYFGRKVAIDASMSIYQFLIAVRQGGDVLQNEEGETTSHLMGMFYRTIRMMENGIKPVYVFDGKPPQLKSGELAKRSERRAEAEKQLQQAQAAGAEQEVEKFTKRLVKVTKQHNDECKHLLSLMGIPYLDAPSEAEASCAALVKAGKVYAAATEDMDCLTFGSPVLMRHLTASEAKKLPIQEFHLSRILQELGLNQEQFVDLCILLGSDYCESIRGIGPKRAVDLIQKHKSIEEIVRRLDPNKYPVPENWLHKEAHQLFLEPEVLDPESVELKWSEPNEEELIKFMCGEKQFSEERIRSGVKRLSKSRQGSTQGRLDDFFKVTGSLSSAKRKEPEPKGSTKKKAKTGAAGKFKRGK
inactive: bafetinib 0.02 | [1] 0.23 | nilotinib -0.149 | [4] 0.053 | [5] -0.05 | [2] 0.16 | [3] 0.164 | tipifarnib -0.274 | mubritinib 0.314

IDH3A isoform 2 (UniProt P50213)
inactive: bafetinib 0.004 | nilotinib 0 | [4] 0.001 | [5] -0.057 | [2] 0.128

GGA2 (UniProt Q9UJY4)
UniProt Q9UJY4, sequence (Q9UJY4 whole entry, looked up): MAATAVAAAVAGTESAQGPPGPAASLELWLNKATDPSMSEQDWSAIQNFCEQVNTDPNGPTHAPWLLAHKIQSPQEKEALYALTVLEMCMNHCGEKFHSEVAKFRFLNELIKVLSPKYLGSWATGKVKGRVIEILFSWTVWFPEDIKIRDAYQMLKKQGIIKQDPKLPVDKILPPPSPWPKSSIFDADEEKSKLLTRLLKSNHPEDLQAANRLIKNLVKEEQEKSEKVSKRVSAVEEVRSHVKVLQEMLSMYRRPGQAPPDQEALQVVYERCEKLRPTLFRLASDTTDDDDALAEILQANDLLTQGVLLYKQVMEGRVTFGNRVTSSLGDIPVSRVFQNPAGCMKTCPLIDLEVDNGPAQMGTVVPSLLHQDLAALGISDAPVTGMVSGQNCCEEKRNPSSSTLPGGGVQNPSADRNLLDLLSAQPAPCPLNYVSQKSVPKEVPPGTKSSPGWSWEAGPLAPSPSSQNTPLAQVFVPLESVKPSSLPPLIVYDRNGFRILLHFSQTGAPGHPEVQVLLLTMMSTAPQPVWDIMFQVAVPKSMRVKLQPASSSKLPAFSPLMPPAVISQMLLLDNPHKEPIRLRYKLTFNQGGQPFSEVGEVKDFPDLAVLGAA
inactive: bafetinib 0.024 | nilotinib -0.031 | [4] 0.065 | dasatinib 0.075 | [5] -0.013 | [2] 0.024 | [3] 0.034 | tipifarnib -0.003 | mubritinib 0.014

HS1BP3 (UniProt Q53T59)
inactive: bafetinib -0.022 | nilotinib -0.023 | [4] -0.104 | dasatinib -0.047 | [5] -0.029 | [2] 0.062 | [3] -0.067 | tipifarnib -0.038

HNRNPUL1 (UniProt M0R247)
inactive: nilotinib 0.061 | [4] -0.13 | dasatinib 0.206 | [5] 0.025 | [2] -0.024 | tipifarnib 0.259

FGG (UniProt P02679)
inactive: [1] 0.165 | [3] -0.018 | tipifarnib 0.127

FYB1 isoform 3 (UniProt O15117)
inactive: bafetinib -0.019 | [1] -0.071 | nilotinib -0.036 | [4] -0.026 | dasatinib -0.021 | [5] -0.077 | [3] -0.156 | tipifarnib -0.025 | mubritinib 0.085

GBE1 (UniProt Q04446)
inactive: bafetinib 0.067 | dasatinib -0.275 | [2] -0.004 | [3] 0.059 | tipifarnib -0.608 | mubritinib 0.181

FIZ1 (UniProt Q96SL8)
inactive: [1] -0.092 | nilotinib -0.09 | [4] 0.065 | dasatinib -0.026 | [5] -0.213 | [2] -0.137 | mubritinib -0.191

GDE1 (UniProt Q9NZC3)
UniProt Q9NZC3, sequence (Q9NZC3 whole entry, looked up): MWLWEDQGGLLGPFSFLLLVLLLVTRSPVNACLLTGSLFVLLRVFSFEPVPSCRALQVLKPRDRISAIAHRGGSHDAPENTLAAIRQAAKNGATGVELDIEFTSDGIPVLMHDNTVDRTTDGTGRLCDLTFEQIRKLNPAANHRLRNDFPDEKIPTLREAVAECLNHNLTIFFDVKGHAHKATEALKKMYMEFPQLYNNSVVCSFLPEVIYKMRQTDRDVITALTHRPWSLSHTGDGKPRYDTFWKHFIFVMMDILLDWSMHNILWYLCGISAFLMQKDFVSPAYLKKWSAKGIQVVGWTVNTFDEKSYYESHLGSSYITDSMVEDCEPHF
inactive: bafetinib 0.081 | nilotinib 0.03 | [4] 0.054 | dasatinib 0.028 | [5] -0.032 | [2] 0.106 | [3] -0.029 | tipifarnib -0.001 | mubritinib 0.01

FOXO3 (UniProt O43524)
inactive: [1] 0.002 | dasatinib -0.14 | [2] 0 | [3] -0.013 | tipifarnib -0.139 | mubritinib -0.057

GLIPR2 (UniProt Q9H4G4)
inactive: bafetinib -0.101 | [1] -0.024 | dasatinib -0.059 | [2] 0.031 | [3] 0.087 | tipifarnib 0.019 | mubritinib 0.054

FCF1 (UniProt Q9Y324)
inactive: [1] 0.042 | dasatinib 0.139 | [3] -0.119 | tipifarnib 0.242 | mubritinib -0.129

GPS2 (UniProt Q13227)
inactive: bafetinib -0.157 | nilotinib 0 | [4] -0.045 | [5] -0.074 | [3] 0.02 | tipifarnib -0.033 | mubritinib -0.059

FCHO1 (UniProt O14526)
UniProt O14526, sequence (O14526 whole entry, looked up): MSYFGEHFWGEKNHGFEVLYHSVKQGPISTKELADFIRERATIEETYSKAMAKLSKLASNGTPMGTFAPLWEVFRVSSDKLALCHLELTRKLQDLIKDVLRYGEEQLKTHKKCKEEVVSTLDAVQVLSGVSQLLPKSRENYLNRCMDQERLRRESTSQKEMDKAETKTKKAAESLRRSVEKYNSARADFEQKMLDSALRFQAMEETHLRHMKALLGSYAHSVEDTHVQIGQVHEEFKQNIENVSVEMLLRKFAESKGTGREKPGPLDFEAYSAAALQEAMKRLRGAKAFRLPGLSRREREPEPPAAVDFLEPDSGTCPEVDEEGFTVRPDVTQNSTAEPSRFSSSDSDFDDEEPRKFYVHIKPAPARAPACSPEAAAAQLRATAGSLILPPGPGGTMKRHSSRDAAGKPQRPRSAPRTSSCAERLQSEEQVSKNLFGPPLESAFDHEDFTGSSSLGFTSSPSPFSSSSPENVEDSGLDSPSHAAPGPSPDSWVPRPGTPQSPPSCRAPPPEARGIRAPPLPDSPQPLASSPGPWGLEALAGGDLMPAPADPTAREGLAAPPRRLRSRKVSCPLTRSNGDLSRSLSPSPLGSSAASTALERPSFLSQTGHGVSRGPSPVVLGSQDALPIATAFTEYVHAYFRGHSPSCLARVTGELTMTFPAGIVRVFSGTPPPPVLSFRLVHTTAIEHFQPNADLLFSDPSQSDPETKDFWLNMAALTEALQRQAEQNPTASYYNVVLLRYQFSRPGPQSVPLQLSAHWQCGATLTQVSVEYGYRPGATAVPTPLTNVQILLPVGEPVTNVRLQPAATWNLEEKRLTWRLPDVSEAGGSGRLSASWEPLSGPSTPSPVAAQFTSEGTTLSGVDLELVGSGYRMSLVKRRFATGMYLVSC
inactive: nilotinib -0.118 | [4] -0.067 | dasatinib -0.275 | [5] -0.127 | [2] 0.079 | [3] 0.033 | tipifarnib -0.119 | mubritinib -0.003

ICMT (UniProt O60725)
inactive: bafetinib -0.103 | nilotinib 0.049 | [4] 0.17 | dasatinib 0.065 | [5] -0.003 | [3] 0.113 | tipifarnib 0.107 | mubritinib 0.284

IFITM3 (UniProt Q01628)
UniProt Q01628, sequence (Q01628 whole entry, looked up): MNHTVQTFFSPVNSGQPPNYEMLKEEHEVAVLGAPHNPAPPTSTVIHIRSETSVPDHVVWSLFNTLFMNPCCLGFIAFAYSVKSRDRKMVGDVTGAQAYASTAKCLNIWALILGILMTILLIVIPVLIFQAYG
inactive: bafetinib -0.073 | nilotinib 0.07 | [4] -0.2 | dasatinib -0.076 | [5] -0.01 | [2] 0.049 | [3] -0.149 | tipifarnib 0.113 | mubritinib -0.157
